Compounds with a hit are over-represented: about 4.2% of the library has one in this group of screens.
SW480 rereplic: inducers of DNA re-replication in SW480 colon cancer cells; SW480 DNA re-replication, Hoechst DNA content imaging, 48 h; 340,000 tested, 1.8% active; Potency, µM (highest dose often 46.1 µM), hits mostly activators; further: nearly all actives have a fitted effect of over 55% in size
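SW480 cells exposed to compounds for 48 hr at 37 C, 5% CO2, then Hoechst-stained 40 min. Nuclear DNA content imaged by fluorescence scanning (405 nm excitation, 500-530 nm emission); re-replication scored as increased high-intensity nuclei.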
Mito fusion act: inhibitors of mitochondrial division or activators of mitochondrial fusion; AID 485298; 320,000 tested, 0.23% active; Potency, µM (highest dose often 46.1 µM), hits mostly activators; S. cerevisiae fusion-defective mutant growth rescue, CellTiterGlo 48 h; further: nearly all actives have a fitted effect of over 45% in size
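Growth-rescue viability read-out: after 48 h at the non-permissive 37C in glycerol/ethanol YPEG, yeast mitochondrial fusion mutants are measured by CellTiterGlo luminescence; compounds (23 nl pinned per well) restoring growth score as division inhibitors or fusion activators.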
a7 integrin act: activators of alpha7 integrin expression for muscular dystrophy; alpha7betagal myoblasts, beta-gal FDG fluorescence, 48 h; 350,000 tested, 0.064% active; Potency, µM (doses to about 38.3 µM), hits mostly activators; further: nearly all actives have a fitted effect of over 60% in size
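alpha7betagal+/- myoblasts (passage 13, 250/well) treated 48 h at 37C with compounds at 1:260 dilution of DMSO stock. Lysed, then beta-galactosidase activity read as FDG fluorescence (ex 480/em 540) after 30 min, with pre-read for autofluorescence.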
MCF10A rerep: inducers of DNA re-replication in MCF 10A breast cells; MCF 10A DNA re-replication, Hoechst nuclear intensity, 48 h; Potency, µM (top dose mostly 46.1 µM), hits mostly activators; 350,000 tested, 2.9% active; AID 624296; further: nearly all actives have a fitted effect of over 50% in size
A-T KAP1 phos: potential ataxia-telangiectasia treatments restoring KAP-1 phosphorylation; F2112 A-T fibroblasts, KAP-1 phosphorylation AlphaLISA; neocarzinostatin DNA damage 30 min before lysis; Potency, µM (titrated, usually from 57.5 µM), usual class: activators; 320,000 tested, 0.19% active; further: nearly all actives have a fitted effect of over 45% in size
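ATM-like activity read as KAP-1 phosphorylation via AlphaLISA donor/acceptor antibody pairs after lysis and 6 hr at 25C. Cells were ATM-null patient fibroblasts (F2112, hTERT), dosed 60 min, then exposed to the DSB inducer NCS for 30 min.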
Hits are given with their value; i = inactive; ? = inconclusive; nt = no result shown; [ ] = another dose, or the depositor's remark. The call rests on the fitted dose curve; in most records, active means well fitted activation curve with a large enough effect; inconclusive means small, poorly fitted or top-dose-only effect; inactive means no such curve, though single readings can be large or run the other way.

SMILES	SW480 rereplic	Mito fusion act	a7 integrin act	MCF10A rerep	A-T KAP1 phos
Cc1ccc(S(=O)(=O)N2CCCCC2CCNC(=O)C(=O)NCc2ccco2)cc1 (stereo not drawn)	?	i	i	9.2µM	i
COc1ccc(OC(=O)C(C)N2C(=O)c3ccccc3C2=O)cc1 (stereo not drawn)	i	i	i	i	i
O=C(OC(c1ccccc1)c1nccc2ccccc12)c1cc([N+](=O)[O-])cc([N+](=O)[O-])c1 (stereo not drawn)	?	?	i	?	i
Cc1ccc(S(=O)(=O)N/N=C/c2ccccc2O)cc1[N+](=O)[O-]	i	i	i	i	i
C/C(Cl)=C\Cn1c(NCCCn2ccnc2)nc2c1c(=O)n(C)c(=O)n2C	i	i	i	i	i
CC(=O)N[C@H]1[C@H]([C@H](O)[C@H](O)CO)O[C@](O)(C(=O)O)C[C@@H]1O	i	nt	nt	i	nt
COc1ccc(OC)c(-c2csc(NC(=O)Cn3[nH]c(=O)c4ccccc4c3=O)n2)c1	8.2µM	i	i	?	i
CCSc1nnc(-c2sc3nnc(-c4ccccc4)c(-c4ccccc4)c3c2N)o1	?	i	i	3.3µM	i
CN1CCN(C(=O)CCCN2C(=O)/C(=C/c3cccc(Br)c3)SC2=S)CC1	?	i	i	23µM	i
O=C(O)Cn1c(CCS(=O)(=O)c2ccc(Br)cc2)nc2ccccc21	i	i	i	i	i
COc1cc(/C=C2/C(=O)CNC2=O)ccc1O	i	i	i	i	i
Cc1cc(C)nc(N/N=C/C2=C(N3CCOCC3)C(=C/c3ccccc3)/CC2)n1	16µM	i	i	8.2µM	nt
Cc1cc(C)cc(NC(=O)N2CCN(S(C)(=O)=O)CC2)c1	i	i	i	i	i
COc1ccc(N2CCN(C(=O)c3ccc(CS(=O)(=O)c4ccccc4C)o3)CC2)cc1	i	i	i	i	i
CCCCC(=O)Nc1ccc(Br)cn1	i	i	i	i	i
C=CC[C@@H](CC(=O)N(CCO)Cc1ccccc1)C(=O)N[C@@H](COC(=O)[C@@H](CC=C)Cc1ccc(F)cc1)Cc1c[nH]c2ccccc12	i	nt	i	?	i
N#Cc1c(N)n(-c2cccc(C(=O)O)c2)c2nc3ccccc3nc12	?	i	i	21µM	i
CCOCCCNC(=O)Cc1ccc(Br)cc1	i	i	i	i	i
CCCC(c1nnnn1C(C)(C)C)N1CCN(c2ccccc2)CC1 (stereo not drawn)	i	10µM	i	i	i[11.5 µM]
CCCC(c1nnnn1C(C)(C)C)N1CCN(Cc2ccccc2OC)CC1 (stereo not drawn)	i	i	i	i	i
CCOC(=O)Nc1ccc2c(c1)N(C(=O)N1CCN(C)CC1)c1ccccc1S2	i	i	i	i[0.0737 µM]	i
COc1cccc(-n2cnc3sc(C)cc3c2=O)c1	i	i	i	i	i
CNS(=O)(=O)c1cnccc1N1CCN(c2cccc(Cl)c2)CC1	i	i	i	i	nt
CCCCN(C)C(=O)c1oc2ccc(S(=O)(=O)N3CCCCCC3)cc2c1C	i	i	i	i	i
O=C(CCN1CCN(CCO)CC1)Nc1ccccc1	i	i	i	0.65µM	i
SMILES	SW480 rereplic	Mito fusion act	a7 integrin act	MCF10A rerep	A-T KAP1 phos
COc1ccc(-c2coc3cc4oc(=O)c5ccccc5c4cc23)cc1F	2.51µM	i	i	?	i
COc1ccc([C@]23Cc4cc(C#N)ccc4C(O2)c2c(c4ccc(OC)cc4oc2=O)O3)cc1	nt	i[9.22 µM]	nt	nt	i[11.5 µM]
CCCCCCSc1cc(-c2nc3cnccn3c2NCCCC)ccc1OC	?	nt	i	15µM	i
COc1cc(C2C(C#N)=C(N)N(Nc3ccccc3)C3=C2C(=O)CC(C)(C)C3)ccc1OCc1cccc(F)c1 (stereo not drawn)	?	i	i	?	i
CCc1ccc(S(=O)(=O)/N=C2\C=C(Nc3cccc(C(=O)O)c3)C(=O)c3ccccc32)cc1	i	i	i	?	i
CCCc1nc2oc3c(NCCCN(C)C)ncnc3c2c2c1CCCC2	?	i	i	15µM	i
CCOC(=O)c1cc2ccc(OC(=O)c3ccco3)cc2oc1=O	i	i	i	3.3µM	i
COc1ccc(NC(=O)c2cc3c(COC(C)=O)cnc(C)c3oc2=Nc2cccc(C(=O)O)c2)c(OC)c1	i	i	i	i	i
c1ccc2c(N3CCCCC3)nc(N3CCCCC3)nc2c1	i	i	i	i	i
CCOc1ccccc1C1N=C(c2ccc(OC)cc2)CC(c2ccccc2O)N1 (stereo not drawn)	?	i	i	?	i
C[C@H](O)[C@@H]1C(=O)N2CCc3c([nH]c4ccccc34)[C@@H]2C[C@@H]1N(C)C(=O)NC1CCCCC1	nt	nt	i	nt	nt
O=C(Nc1ccc(N2CCN(C(=O)c3cccs3)CC2)cc1)c1ccccc1Cl	23µM	i	i	?	i
C[C@H](CO)N1C[C@H](C)[C@H](CN(C)S(=O)(=O)c2ccc(Cl)cc2)OCc2cnnn2CCCC1=O	nt	nt	i	nt	nt
CCCNC(=O)c1nnsc1S(=O)c1ccc(Cl)cc1 (stereo not drawn)	23µM	i	i	3.3µM	i
CCCCNc1nc2ccccc2nc1NS(=O)(=O)c1ccc(F)cc1	i	i	i	?	i
O=S(=O)(c1ccc(Cl)cc1)N1CN(CC2CCCO2)c2nc3ccccc3nc21 (stereo not drawn)	i	i	i	i	i
COc1ccc(-c2cc(C(F)(F)F)n3nc(C(N)=O)cc3n2)cc1	nt	nt	i	nt	nt
O=C(Nc1nnc(-c2ccccc2)o1)c1nc2ccccc2s1	i	i	i	23µM	i
CCNC(=O)N1c2ccc(OCC)cc2C(C)=CC1(C)C	i	i	i	14.1µM	i
O=C(NCCC1CCCCN1S(=O)(=O)c1ccccc1)C(=O)Nc1ccc(F)cc1F (stereo not drawn)	?	i	i	18µM	i
COCCn1c(C)cc(C(=O)CN2C(=O)NC3(CCCCCCC3)C2=O)c1C	?	i	i	12µM	i
COc1cc(C2C(C#N)=C(N)N(Nc3ccccc3)C3=C2C(=O)CC(C)(C)C3)ccc1OCc1ccccc1 (stereo not drawn)	26µM	i	i	?	i
COc1ccc(-c2nc3ccc(C4=C(C)CC(=O)NN4)cc3[nH]2)cc1	18.8µM	nt	nt	?	nt
CCOC(=O)c1sc(NC(=O)c2cc(-c3ccccc3C)nc3ccccc23)c(C#N)c1C	i	i	i	2.6µM	i
CCS(=O)(=O)c1ncc(Cl)c(C(=O)Nc2ccc(S(=O)(=O)N3CCC(C)CC3)cc2)n1	?	i	i	1.8µM	i
CC(OC(=O)Cn1cnc2c1c(=O)n(C)c(=O)n2C)C(=O)NC1(C#N)CCCCC1 (stereo not drawn)	i	i	i	i	i
O=C(Nc1ccccc1)C1CC(=O)N(c2ccc3c4c(cccc24)CC3)C1 (stereo not drawn)	?	i	i	?	i
Cc1onc(C(=O)N2CCN(C(c3ccccc3)c3ccccc3)CC2)c1[N+](=O)[O-]	4.1µM	i	i	i	i
N=C1C(c2ccccc2)=C(O)CN1c1ccc2c(c1)OCO2	i	i	i	16µM	i
